This note sets out measurements from PubChem BioAssay (EPA / NIEHS).

Assay [1] in a line: Tanguay_ZF_120hpf_JAW_legacy: (Legacy) Oregon State University Tanguay Lab 120 Hour Post-fertilization zebrafish Assay for Jaw Malformation (AID 2283638).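 As to AC50: active means more embryos with jaw malformation than DMSO controls.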 In outline:
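Dechorionated Tropical 5D wild-type zebrafish embryos, one per well, exposed statically from 6 hpf to 120 hpf at 28C in 0.64% DMSO. Jaw malformation was scored by brightfield microscopy as present or absent. It was not scored in dead embryos.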

Assay [2] can be described thus: Tanguay_ZF_120hpf_OTIC_legacy: (Legacy) Oregon State University Tanguay Lab 120 Hour Post-fertilization zebrafish Assay for Otic Vesicle Malformation (AID 2283639). Put shortly:
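Wild-type zebrafish larvae, whole-embryo exposure from early stage to 120 hpf at 28C. Binary brightfield scoring of otic vesicle morphology, fitted in the positive direction against the DMSO baseline.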

Assay [3] can be described thus: Tanguay_ZF_120hpf_PE_legacy: (Legacy) Oregon State University Tanguay Lab 120 Hour Post-fertilization zebrafish Assay for Pericardial Edema (AID 2283640).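 As to AC50: potency for increased incidence of pericardial edema versus DMSO baseline.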 Put shortly:
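Tropical 5D wild-type zebrafish embryos were statically exposed until 120 hpf at 28C, with 0.64% DMSO final. Pericardial edema was scored by brightfield as present or absent; endpoints were not scored in dead embryos.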

Assay [4] is described as follows: Tanguay_ZF_120hpf_BRAI_legacy: (Legacy) Oregon State University Tanguay Lab 120 Hour Post-fertilization zebrafish Assay for Brain Malformation (AID 2283641). In outline:
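Tropical 5D wild-type zebrafish embryos exposed statically until 120 hpf at 28C, 0.64% DMSO final, sealed and dark. Brain malformation scored present/absent by brightfield at 120 hpf; dead embryos excluded. Trimethyltin chloride 5uM positive control.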

A short description of assay [5]: Tanguay_ZF_120hpf_SOMI_legacy: (Legacy) Oregon State University Tanguay Lab 120 Hour Post-fertilization zebrafish Assay for Somite Malformation (AID 2283647). Put shortly:
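Dechorionated Tropical 5D wild-type zebrafish embryos, one per well from 6 hpf, statically exposed at 28C to 120 hpf in 0.64% DMSO; somite malformation scored present/absent by brightfield; trimethyltin 5 uM positive control; dead embryos not scored.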

Assay [6] is described as follows: Tanguay_ZF_120hpf_PFIN_legacy: (Legacy) Oregon State University Tanguay Lab 120 Hour Post-fertilization zebrafish Assay for Pectoral Fin Malformation (AID 2283648).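 Also: each larva judged yes or no for fin defect by brightfield with dead larvae skipped.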 Put shortly:
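Binary pectoral fin malformation call at 120 hpf by brightfield microscopy; 5D wild-type zebrafish, chorion removed at 4 hpf, one embryo per well from 6 hpf, static exposure at 28C; DMSO (0.64% final) as baseline.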

Assay [7] can be described thus: Tanguay_ZF_120hpf_CFIN_legacy: (Legacy) Oregon State University Tanguay Lab 120 Hour Post-fertilization zebrafish Assay for Caudal Fin Malformation (AID 2283649). Put shortly:
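Dechorionated Tropical 5D wild-type embryos, one per well from 6 hpf, static exposure to 120 hpf at 28C in 0.64% DMSO. Caudal fin malformation scored by brightfield as present/absent; not scored in dead embryos.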

The nature of assay [8]: Tanguay_ZF_120hpf_PIG_legacy: (Legacy) Oregon State University Tanguay Lab 120 Hour Post-fertilization zebrafish Assay for Pigmentation Malformation (AID 2283650). Put shortly: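 Brightfield scoring of pigmentation malformation at 120 hpf, recorded as binary present/absent per larva. Exposure: dechorionated 5D wild-type embryos, one per well, static from 6 hpf at 28C, final DMSO 0.64% (vol/vol). Dead embryos not scored.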

Assay [9] in a line: Tanguay_ZF_120hpf_CIRC_legacy: (Legacy) Oregon State University Tanguay Lab 120 Hour Post-fertilization zebrafish Assay for Circulatory Malformation (AID 2283651). In outline: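 Binary circulatory-malformation call at 120 hpf via brightfield imaging, relative to DMSO controls. Embryos (5D strain, chorion removed) received static, light-shielded exposure at 28C.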
A short description of assay [10]: Tanguay_ZF_120hpf_SWIM_legacy: (Legacy) Oregon State University Tanguay Lab 120 Hour Post-fertilization zebrafish Assay for Swim Bladder Malformation (AID 2283654).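 Also: swim bladder malformation in each larva scored yes or no under brightfield.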 In outline:
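Tropical 5D embryos dechorionated at 4 hpf; 1 embryo/well from 6 hpf; static, sealed, dark exposure at 28C until 120 hpf; final DMSO 0.64%; 5uM trimethyltin chloride positive control; swim bladder defect recorded yes/no; dead embryos not scored.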

Assay [11] in a line: Tanguay_ZF_120hpf_TRUN_legacy: (Legacy) Oregon State University Tanguay Lab 120 Hour Post-fertilization zebrafish Assay for Truncated Body (AID 2283655). In outline:
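Dechorionated Tropical 5D wild-type embryos placed singly from 6 hpf and statically exposed to 120 hpf at 28C, final DMSO 0.64%. Truncated body scored as present/absent by brightfield; not scored in dead embryos.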

Read-out in assay [12]: ABC Transporter (ABCB1), ABCB1 (gene 5243)
The assay can be described thus: CLD_ABCB1_6hr: CellzDirect (CLD) Gene Expression Assay for ABC Transporter (ABCB1) at 6 hours (AID 2283659).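 Also: hits raise ABCB1 transcript above the DMSO vehicle baseline.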 In outline:
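ABCB1 transcript measured by quantitative nuclease protection assay, chemiluminescent read-out, 6 h after dosing human hepatocyte cultures (0.2% DMSO vehicle, daily redosing). Activity fitted as increase over DMSO baseline; cytotoxicity flagged by phase-contrast morphology.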

Read-out in assay [13]: Broad substrate specificity ATP-binding cassette transporter ABCG2 (Homo sapiens) (UniProt Q9UNQ0)
Briefly: CLD_ABCG2_6hr: CellzDirect (CLD) Gene Expression Assay for ABC Transporter (ABCG2) at 6 hours (AID 2283660). Put shortly:
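ABCG2 mRNA induction measured by qNPA chemiluminescence in human primary hepatocyte cultures, 6 h post-dose. Chemicals tested at several concentrations against a 0.2% DMSO vehicle; positive-direction fit relative to DMSO.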

Assay [14] can be described thus: Tanguay_ZF_120hpf_NC_legacy: (Legacy) Oregon State University Tanguay Lab 120 Hour Post-fertilization zebrafish Assay for Notochord and Tail Malformation (AID 2283656). In outline: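 Binary notochord-distortion calls, made by brightfield inspection, form the read-out; activity is fitted in the positive direction against DMSO. Exposure ran statically from 6 to 120 hpf at 28C with 0.64% DMSO.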

Read-out in assay [15]: xenobiotic metabolism (CYP1A1), CYP1A1 (gene 1543)
The assay can be described thus: CLD_CYP1A1_6hr: CellzDirect (CLD) Gene Expression Assay for xenobiotic metabolism (CYP1A1) at 6 hours (AID 2283661).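 Also: potency for transcript induction above DMSO vehicle baseline.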 Put shortly:
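Read-out 6 h post-dose: qNPA chemiluminescent quantitation of transcript induction against 0.2% DMSO. Cells were cultured primary human hepatocytes from two separate donor preparations; phase-contrast morphology annotated apparent cytotoxicity.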

The nature of assay [16]: Tanguay_ZF_120hpf_SNOU_legacy: (Legacy) Oregon State University Tanguay Lab 120 Hour Post-fertilization zebrafish Assay for Snout Malformation (AID 2283637). In outline: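 Binary brightfield scoring of snout malformation at 120 hpf. Dechorionated 5D wild-type embryos, one per well, static exposure from 6 hpf at 28C, sealed and dark; final DMSO 0.64% (vol/vol), DMSO as baseline; 5uM trimethyltin chloride positive control.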

Inconclusive results are not listed. Activity calls are given as the source filed them. The calls were made as follows: active = hit-call score of the fitted dose curve at least 0.9, where 1 is the maximum; inconclusive = response in the unintended direction; inactive = score below 0.9.

Broad substrate specificity ATP-binding cassette transporter ABCG2 (Homo sapiens), sequence (Q9UNQ0 whole entry, looked up): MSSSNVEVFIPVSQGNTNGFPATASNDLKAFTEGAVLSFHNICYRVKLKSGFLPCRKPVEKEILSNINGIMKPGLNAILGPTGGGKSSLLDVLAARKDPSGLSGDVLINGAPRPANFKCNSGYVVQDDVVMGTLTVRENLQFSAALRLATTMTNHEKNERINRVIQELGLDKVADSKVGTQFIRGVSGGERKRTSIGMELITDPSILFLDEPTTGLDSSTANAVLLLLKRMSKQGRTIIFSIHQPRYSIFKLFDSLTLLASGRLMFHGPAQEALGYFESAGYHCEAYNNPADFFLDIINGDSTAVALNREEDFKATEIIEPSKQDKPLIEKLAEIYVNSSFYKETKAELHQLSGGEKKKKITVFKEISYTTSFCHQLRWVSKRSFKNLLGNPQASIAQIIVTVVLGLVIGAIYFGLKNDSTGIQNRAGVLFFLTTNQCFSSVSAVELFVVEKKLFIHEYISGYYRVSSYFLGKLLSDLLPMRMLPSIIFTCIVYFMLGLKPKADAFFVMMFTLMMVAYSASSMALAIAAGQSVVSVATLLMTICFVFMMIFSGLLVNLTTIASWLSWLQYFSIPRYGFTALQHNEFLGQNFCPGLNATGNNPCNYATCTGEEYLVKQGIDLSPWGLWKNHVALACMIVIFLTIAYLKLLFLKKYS

For the compound `O=C(O)COc1nc(Cl)c(Cl)cc1Cl`, the outcome in assay [1], in assay [2], in assay [3], in assay [4], in assay [5] and in assay [6] was inactive. Moreover, the compound was called inactive in assay [7], in assay [8], in assay [9], in assay [10], in assay [11] and in [12]. The compound was called inactive in [13].

Consider `CCOC(=O)C(Cl)Cc1cc(-n2nc(C)n(C(F)F)c2=O)c(F)cc1Cl` (configuration not stated), for which the AC50 (in general, the concentration at which the activity in the assay is half-maximal) is 5.22 µM (active) in [1]; 1.82 µM (active) in assay [2]; 2.58 µM (active) in assay [3]; 2.91 µM (active) in assay [4]; 2.22 µM (active) in assay [5]; 2.19 µM (active) in assay [6]. For the same compound, the AC50 in assay [7] is 5.09 µM (active); in assay [8] it was 1.88 µM (active); in assay [15], 0.375 µM (active). The compound was classed as inactive in assay [9], in assay [10], in assay [11], in [14] and in [12].

`COC(=O)N(OC)c1ccccc1COc1ccn(-c2ccc(Cl)cc2)n1`: the compound was classed as inactive in [1], in assay [2], in [3], in assay [4], in assay [5] and in assay [6]. Further, the call in [7], in [8], in assay [9], in [10], in [11] and in assay [14] was inactive. The compound was classed as inactive in [13].

As for `CNC(=O)ON=CC(C)(C)SC`, the compound was classed as inactive in [1], in assay [2], in assay [4], in assay [5], in [6] and in [7]. Moreover, the call in assay [8], in [9], in assay [10] and in [14] was inactive. Moreover, the AC50 in assay [3] is 2.81 µM (active); in assay [11] it was 1.07 µM (active); in [15], 0.000972 µM (active).

`CON(C)C(=O)Nc1ccc(Cl)c(Cl)c1`: the call in [16], in [1], in assay [2], in assay [3], in assay [4] and in assay [5] was inactive. Moreover, the outcome in assay [6], in assay [7], in [8], in assay [9], in assay [10] and in assay [11] was inactive. Further, the compound was classed as inactive in assay [14]. For the same compound, the concentration at half-maximal activity (AC50) in assay [15] is 0.762 µM (active).

Turning to `CCNc1nc(Cl)nc(NC(C)C)n1`, the result in assay [1], in assay [2], in [3], in assay [4], in assay [5] and in assay [6] was inactive. The result in [7], in [8], in assay [9], in assay [10], in assay [11] and in [14] was inactive. The call in assay [12] and in assay [13] was inactive. Moreover, the AC50 in assay [15] was 2.19 µM (active).
